Results filed as inconclusive are left out. Active and inactive are the calls of the source. Calls come from the whole dose curve; as a rule, active = well fitted activation curve with a large enough effect; inconclusive = small, poorly fitted or top-dose-only effect; inactive = no such curve, though single readings can be large or run the other way. Bridge positions count the residues as written; N and C are the ends. Square brackets hold non-standard residues; d marks the D form. Peptide text beside a SMILES is read from it. NMeY = CN[CH](Cc1ccc(O)cc1)C(=O)O
Molecular target: Cellular tumor antigen p53 (Homo sapiens) (UniProt P04637)
Test: Primary qHTS for small molecule compounds that upregulate eGFP-tagged delta133p53alpha (in N-terminal) cells. (AID 2060322); note: nearly all actives have a fitted effect of over 75% in size;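 for activation: cells pre-induced with doxycycline then dosed without doxycycline; series mostly up to about 56 µM; 0% = DMSO vehicle and 100% = reference activator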
Settings: NCI-H358 eGFP-delta133p53alpha fluorescence, 24 h; activation: active compounds read high
Method in brief: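 NCI-H358 cells pre-induced 24 h with 10 ng/ml doxycycline for eGFP-delta133p53alpha, plated dox-free and exposed 24 h at 37C to titrated compounds. Fixed, Hoechst-stained; gated GFP peak intensity by laser scanning cytometry, normalized to DMSO (0%) and 57.5 uM 5-azacytidine (100%).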
Potency is the fitted concentration of half-maximal effect.

Sequence of Cellular tumor antigen p53 (Homo sapiens) (P04637 whole entry, looked up): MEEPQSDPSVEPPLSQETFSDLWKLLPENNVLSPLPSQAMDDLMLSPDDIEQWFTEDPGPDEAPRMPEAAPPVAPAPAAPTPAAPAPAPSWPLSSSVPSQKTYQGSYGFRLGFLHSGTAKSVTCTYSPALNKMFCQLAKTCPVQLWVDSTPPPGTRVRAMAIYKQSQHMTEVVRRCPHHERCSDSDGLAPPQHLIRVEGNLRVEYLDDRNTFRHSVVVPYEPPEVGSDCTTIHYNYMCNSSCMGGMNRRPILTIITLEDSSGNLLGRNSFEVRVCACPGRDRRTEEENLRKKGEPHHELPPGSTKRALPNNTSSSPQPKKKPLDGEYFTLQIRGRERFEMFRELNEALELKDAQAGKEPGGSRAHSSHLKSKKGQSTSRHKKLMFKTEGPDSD

Question: With `CC(C)S(=O)(=O)NC[C@@H]1CC(c2ccc(N3CCCC3)c(F)c2)=NO1` as the compound, how does the activation read?
Answer: Its activation is 0.333% (inactive).

Question: For `CCC(C)C1NC(=O)C2CCCN2C(=O)C(NC(C)=O)C(C)OC(=O)C(Cc2ccc(OC)cc2)N(C)C(=O)C2CCCN2C(=O)C(C(C)C)NC1=O` (stereo unspecified) (Ac-TPIVP[NMeY](Me); ester 1-C; configuration not given here), which activation is on record?
Answer: The activation was 15.3% (inactive).

Question: For `CC[N+]1(CC)CCC(=C(c2ccccc2)c2ccccc2)C1C` (stereo unspecified), which activation is on record?
Answer: The activation was -5.67% (inactive).

Question: For `COC1CC/C=C(\C)C(=O)Nc2cc(O)cc(c2)CC(C)CC(OC)C(O)C(C)/C=C(\C)C1OC(N)=O` (stereo unspecified), which activation is on record?
Answer: The activation was 6.87% (inactive).

Question: For `Cc1nc2ccc(Oc3ccc(F)cc3)cc2c(=O)n1C[C@H]1CCCN(C(C)C)C1`, which activation is on record?
Answer: The activation was -12.4% (inactive).

Question: Which activation does the source give for `C/C1=C\C[C@H](O[C@@H]2O[C@H](CO)[C@@H](O)[C@H](O)[C@H]2O)/C(C)=C/[C@H]2OC(=O)[C@H](C)[C@@H]2CC1` here?
Answer: Its activation is -8.04% (inactive).

Question: How did the activation turn out when `C=C(C)C1CC(O)C(C)C12CC(O)C1(C)OC1C2O` (stereo unspecified) was run?
Answer: Its activation is 19.1% (inactive).

Question: How did the activation turn out when `CC1(C)CC[C@]2(C(=O)O[C@@H]3O[C@H](CO)[C@@H](O)[C@H](O)[C@H]3O)[C@H](O)C[C@]3(C)C(=CCC4[C@@]5(C)CC[C@H](O[C@@H]6OC[C@@H](O)[C@H](O)[C@H]6O)[C@@](C)(C(=O)O)C5CC[C@]43C)[C@@H]2C1` (stereo partly specified) was run?
Answer: Its activation is -16.8% (inactive).

Question: Which activation does the source give for `C/C=C/C=C/C=C/C(=O)O[C@@H]1[C@@H](OC)C2=C(C(=O)N(C(C)C(=O)O)C2)[C@@]2(C)CCCC(C)(C)[C@H]12` (stereo partly specified) here?
Answer: Its activation is -2.68% (inactive).

Question: How did the activation turn out when `C/C(=C\CCC1(C)C2CC3C(C2)C31C)C(=O)O` (stereo unspecified) was run?
Answer: Its activation is 5.36% (inactive).

Question: Which activation does the source give for `O=C(/C=C/c1ccc(O)cc1)O[C@@H]1C[C@@](O)(C(=O)O)C[C@@H](O)[C@@H]1O` here?
Answer: The activation was 3.82% (inactive).

Question: For `C[C@@H](Nc1cc(NS(=O)(=O)N2CCC2)nc(SCc2cccc(F)c2F)n1)[C@@H](O)CO`, which activation is on record?
Answer: Its activation is -20.5% (inactive).

Question: Which activation does the source give for `CC(=O)OC1C[C@]2(C)C(O)CC(C)=C[C@H](OC(=O)c3ccc(O)cc3)C2[C@]1(O)C(C)C` (stereo partly specified) here?
Answer: The activation was -20.6% (inactive).

Question: Which activation does the source give for `O=C(O[C@H]1[C@@H]2C=CO[C@@H](O[C@@H]3O[C@H](CO)[C@@H](O)[C@H](O)[C@H]3O)[C@@H]2[C@@]2(CO)O[C@@H]12)c1ccccc1` here?
Answer: Its activation is 10.7% (inactive).

Question: For `CCNC1(C(N)=O)CN(c2nc(C)nc3c(-c4ccc(Cl)cc4)c(-c4ccccc4Cl)nn23)C1`, which activation is on record?
Answer: The activation was -0.333% (inactive).

Question: How did the activation turn out when `CCc1ccc(Cc2ccc3c(c2)[C@]2(OC3)O[C@H](CO)[C@@H](O)[C@H](O)[C@H]2O)cc1` was run?
Answer: The activation was 7% (inactive).

Question: `Nc1nc2c(c(=O)[nH]1)C[C@@H](CCc1ccc(C(=O)N[C@@H](CCC(=O)O)C(=O)O)cc1)CN2` was tested. Which activation did it give?
Answer: Its activation is 8.33% (inactive).

Question: Which activation does the source give for `C/C=C(/C)C(=O)OC1C=C2C3C(C)C(C)C(OC(=O)C(C)C(C)O)CC3(C)CCC2(C)C2(C)CC(OC(C)=O)C3C(C)(C)C(O)C(=O)CC3(C)C12` (stereo unspecified) here?
Answer: The activation was -17% (inactive).

Question: `C[C@H](C(=O)NC1CCCC1)N(C(=O)Cn1nnc(-c2ccc3c(c2)OCO3)n1)C1CCCCC1` was tested. Which activation did it give?
Answer: Its activation is 9% (inactive).

Question: `O=C(O)Cc1ccccc1Oc1ccc(Cl)cc1Cl` was tested. Which activation did it give?
Answer: The activation was -3.35% (inactive).

Question: For `CC1(C)CC2C3=CCC4[C@@]5(C)CC[C@H](OC6OCC(O)C(OC7OC(CO)C(O)C(O)C7O)C6O)C(C)(C)C5CC[C@@]4(C)[C@]3(C)C[C@H](O)[C@@]2(CO)[C@H](OC(=O)c2ccccc2)C1` (stereo partly specified), which activation is on record?
Answer: Its activation is 19.8% (inactive).

Question: For `COCC(=O)N1CCc2cc(-c3csc(NC(=O)c4cc(OC)cc(OC)c4)n3)ccc21`, which activation is on record?
Answer: The activation was 13.7% (inactive).

Question: Which Potency does the source give for `COc1ccc([C@H]2OC[C@H]3O[C@@H](O[C@H]4[C@@H]2NC[C@@H]4O)[C@H](O)[C@H]3O)cc1` here?
Answer: The Potency was 5.24 µM (active).

Question: How did the activation turn out when `C[C@@H]1O[C@@H](O[C@H]2[C@H](OC(=O)C34CCC5(C)C(=CCC6C7(C)CC(O)C(O[C@@H]8O[C@H](C(=O)O)[C@@H](O)[C@H](O)[C@H]8O)C(C)(C(=O)O)C7CCC65C)C3CC(C)(C)CC4O)O[C@H](C)[C@@H](O)[C@@H]2O)[C@H](O)[C@@H](O[C@@H]2OC[C@](O)(CO)[C@H]2O[C@@H]2O[C@H](CO)[C@@H](O)[C@H](O)[C@H]2O)[C@H]1O` (stereo partly specified) was run?
Answer: Its activation is 8.4% (inactive).

Question: For `O=c1c2cccnc2n(-c2cccc([N+](=O)[O-])c2)c(=O)n1Cc1ccncc1`, which activation is on record?
Answer: Its activation is -20% (inactive).

Question: `C[C@]1(CO)CN(c2cc(C(=O)Nc3ccc4c(c3)-c3c(c(C(N)=O)nn3-c3ccc(F)cc3)CC4)c(Cl)cn2)C[C@@]1(C)CO` was tested. Which activation did it give?
Answer: Its activation is 21.4% (inactive).
